Reference: the OligoGym collection

Molecular target: MRPS24
Assay: pooled miR-30 sensor sort-seq; sequence = guide strand
Conditions: shRNA

| Sequence | sensor-assay potency score (higher = more potent) |
| --- | --- |
| TTGTGTGGAGACAACTGCCTCA | -0.151 |
| TTGGAGGTGGAGTCGCACAGGA | -0.602 |
| TTCACTGTAGCCCACGAGGAAG | -1.08 |
| TACTTGTGTGGAGACAACTGCC | -0.594 |
| TAAAACCAGCTGGTCAGCCAGG | -1.47 |
| TGTGCAGCGACAGCCAGCCTTT | -0.931 |
| AAGGAAAACATCCTCCACCGTT | -0.646 |
| TAAAAGTAGGACAGCAAAGTTT | -1.12 |
| TAGGACAGCAAAGTTTCACTGT | 0.628 |
| TAGGTCACCGGCTTGTCCCCCT | 0.167 |
| TACCCCACATGAACTTGCGAAG | -1.43 |
| TTTGTAAAAGTAGGACAGCAAA | -1.45 |

Molecular target: MRS2
Assay: as above
Conditions: shRNA

| Sequence | sensor-assay potency score (higher = more potent) |
| --- | --- |
| TAAACCGGTGCACTTCACCTGC | -0.316 |
| TTAATATCTGTTTCTAACTCTG | 0.197 |
| TGAATCATCAATCAGCACCCTA | -0.284 |
| TTTGTCACAGTAAATACTGGGG | 0.152 |
| TACACAGAGCTCTTCTAGCAAC | -1.3 |
| TTGATACACAGAGCTCTTCTAG | -0.709 |
| TAATATCAGAAGACACTCTGGA | 0.725 |
| TAATATCTGTTTCTAACTCTGA | -0.212 |
| TAGCAACTCTTCCTCATCCAAG | -1 |
| TTCCATGCTTCTATCTGCCAGA | -0.489 |
| TGTGATACTCATTACATGCTGA | 0.129 |

Molecular target: MST4
Assay: as above
Conditions: shRNA

| Sequence | sensor-assay potency score (higher = more potent) |
| --- | --- |
| TATAGGACAATTTATTACCATG | -1.23 |
| TATTTTGTTACATATGAGCTGT | -0.0518 |
| TTATCATAGACAAACAACTCAG | -0.749 |
| TAAACTGTAATTGTGTTTCAGT | 0.0353 |
| TTCAACATTACCAAACACCTAT | -0.0444 |
| TAGTTTAATAGCTTCTTCCAAA | -1.19 |
| TAAAATTGCCTCTTCTACCTAA | 0.733 |
| TTTGTGAACAGTTCTTCTGGAT | 0.425 |
| TATCATAGACAAACAACTCAGG | -0.251 |
| TTGCTTTAAATTTCTAACCATG | -1.11 |
| TAATATTTGACAATTACTCAGA | -0.142 |
| TTTAATAGCAACGACTTGCTGG | 0.885 |

Molecular target: MTDH
Assay: as above
Conditions: shRNA

| Sequence | sensor-assay potency score (higher = more potent) |
| --- | --- |
| TTCTCGGACAGTTTCTTCCGGT | -0.0604 |
| TTGCTTACTAATCTGTAGGCAA | -0.352 |
| TTTATCATCATCTGAGACCTTT | -0.0741 |
| TATTCTTCTTGGAACCAACAGG | -0.744 |
| TTAGAAGTGAAGCTCTTTCTTC | -0.219 |
